In PubChem BioAssay AID602244 (Sanford-Burnham Center for Chemical Genomics, 2012):
The whole screen tested about 360,000 compounds, of which about 1,300 (0.36%) were called active. The list comes from a sample in which actives are over-represented; it also holds similar structures and randomly drawn compounds. Values without a mark were called inactive. Cut-off read from the data, not from the text of the source: active = inhibition above about 34% (passing the limit was not always enough); inactive = the rest.

What follows are compounds tested against C-X-C chemokine receptor type 6 (Homo sapiens) (UniProt O00574) (assay: CXCR6 receptor inhibitors, primary screen, cell-based, beta-arrestin, luminescence, CHO-K1 PathHunter, 1536-well (AID 602244;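 note: antagonist mode with CXCL16 agonist at 10 nM final; 0% = 10 nM CXCL16 with DMSO and 100% = unstimulated wells without agonist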)). Settings: at 20 µM, stronger effect = higher value.
C-X-C chemokine receptor type 6 (Homo sapiens), sequence (O00574 whole entry, looked up): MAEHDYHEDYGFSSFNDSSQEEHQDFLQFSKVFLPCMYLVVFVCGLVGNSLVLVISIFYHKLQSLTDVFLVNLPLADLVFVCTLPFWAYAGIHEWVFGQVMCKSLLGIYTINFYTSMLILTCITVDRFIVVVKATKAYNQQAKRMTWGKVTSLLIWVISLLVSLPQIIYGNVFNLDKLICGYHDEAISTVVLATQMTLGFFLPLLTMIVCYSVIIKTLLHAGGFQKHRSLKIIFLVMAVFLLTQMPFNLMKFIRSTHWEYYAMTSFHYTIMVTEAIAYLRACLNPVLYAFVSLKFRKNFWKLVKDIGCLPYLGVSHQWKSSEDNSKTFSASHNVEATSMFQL

| SMILES | inhibition |
| --- | --- |
| CC(C)(C)S(=O)(=O)c1ccccc1-c1noc(-c2ccccc2)c1C(N)=O | -0.6% |
| O=C(COc1cccc2c1CCNC2=O)NC1CCCCC1 | -2.3% |
| CC(C)c1c(O)nc(SCCOc2ccc(Cl)cc2)[nH]c1=O | 7.1% |
| CCCCCCCCCCOC(=O)Cn1c(COc2cccc(OC)c2)[n+](C)c2ccccc21 | 47.7% (active) |
| O=C(NNC(=S)NCCCN1CCOCC1)c1ccncc1 | 3.2% |
| CS(=O)(=O)c1ccc(Cl)c(NC(=O)COC(=O)c2cccc(S(=O)(=O)N3CCCC3)c2)c1 | 8.6% |
| COCCCNC(=S)NC(=O)c1ccc([N+](=O)[O-])cc1 | 75% (active) |
| COc1cccc(CN(C)CC2CCCN(CCc3ccc(Cl)cc3)C2)c1OC (centres undefined) | 3.7% |
| O=C(/C=C/Sc1ncn[nH]1)c1ccc(Cl)cc1 | 17.1% |
| CCN(CC)C(=O)CC1(c2ccccc2OC)CCOC(C(C)C)C1 (centres undefined) | 6.3% |
| COCCCNC(=S)NNC(=O)C(O)(c1ccccc1)c1ccccc1 | 14.6% |
| Cc1noc(C)c1C(=O)N(CC(=O)NC1CCCC1)Cc1ccccc1F | -0.5% |
| O=C1Nc2ccc(Br)cc2/C1=N/N=C/C1=C(N2CCOCC2)C(=C\c2ccccc2)/CC1 | 41.2% (active) |
| CC(=O)Nc1cc(-c2ccc(N3CCN(C)CC3)cc2)cn2c(-c3cccc(C(=O)N(C)C)c3)cnc12 | -6.6% |
| CN(O)C(=S)c1ccccc1 | 73.3% (active) |
| CC(C)CCNC(=O)c1cccnc1Sc1ccccc1 | -0.4% |
| O=S(=O)(NCc1ccccc1Br)c1ccccc1Br | 4.3% |
| CCOCCCN1C(=O)C2C(C(=O)Nc3ccc(OCC)cc3)C3C=CC2(O3)C1C(=O)NC1CCCCC1 (centres undefined) | 74.4% (active) |
| Cc1ccc(CCCOC(=O)C[N+]2(C)CCCCC2)cc1 | -4.5% |
| O=C(OCC(=O)N1CCc2ccccc21)C1CCCN1S(=O)(=O)c1ccc(Cl)cc1 (centres undefined) | -11.4% |

| SMILES | inhibition |
| --- | --- |
| Cc1ccc(NC(=O)CCC(=O)c2ccc(Br)cc2)cc1 | -2.1% |
| Nc1nc2c(ncn2[C@@H]2O[C@H](CNCc3ccc(OCCCN4CCOCC4)cc3)[C@@H](O)[C@H]2O)c(=O)[nH]1 | -4.2% |
| CCCCCOC(=O)c1ccc(N2C(=O)C3C4C=CC(C4)C3C2=O)cc1 (centres undefined) | 4.9% |
| CC(=NNC(=S)N1CCCCCC1)c1ccccn1 | 19.5% |
| CCOC(=O)C(=Cc1ccccc1)C(=O)c1ccccc1 | 24% |
| C/C(=N\NS(=O)(=O)c1ccc(Cl)cc1)c1ccc(NC(=O)c2ccco2)cc1 | 0.1% |
| NC(=O)C1=C[C@@H](c2ccc3c(c2)OCO3)C[C@@H](OCCCCO)O1 | 1.5% |
| Nc1nc(Nc2ccccc2F)nc(NC2CCCCC2)c1[N+](=O)[O-] | -0.8% |
| C/C(=N\NC(=O)Cc1ccc(Cl)cc1)c1ccccn1 | 88.7% (active) |
| COC(=O)c1ccc(S(=O)(=O)N2CCC(c3nc4ccccc4o3)CC2)cc1 | 1.2% |
| O=C(Cc1ccccc1)N1CCN(S(=O)(=O)c2ccc([N+](=O)[O-])cc2)CC1 | -15.5% |
| Cc1noc(C)c1CSCC(=O)N(CCC(C)C)c1c(N)n(Cc2ccccc2)c(=O)[nH]c1=O | 2.5% |
| Cc1ccc(NC(=O)CN(C)C(=O)COC(=O)c2nccnc2N)cc1 | -1.8% |
| COC(=O)c1ccccc1N=NNc1ccc([N+](=O)[O-])cc1 | -5.2% |
| CC1CN(CC(=O)NC(C)c2ccccc2)CC(C)O1 (centres undefined) | 4.8% |
| CCOC(=O)N1CCC(Nc2c(NCCCN3CCN(CC)CC3)c(=O)c2=O)CC1 | 8.9% |
| O=C(c1ccc(Cl)c(S(=O)(=O)N2CCCCCC2)c1)N1CCN(c2ccc(O)cc2)CC1 | -20.6% |
| COc1ccc(C2/C=C\CN(S(=O)(=O)c3cccs3)CC(=O)N2Cc2ccc(F)cc2)cc1 (centres undefined) | 10.5% |
| O=C(COC(=O)c1cccc(Br)c1)Nc1cccc2c1C(=O)c1ccccc1C2=O | -9.2% |
